{
  "source": "ChEMBL document CHEMBL3433997",
  "about": "“St. Jude Leishmania screening dataset” (2016)",
  "note": "Where “and” joins values, the source holds several entries; their conditions need not be identical. Identical values can stand only once.",
  "data": [
    {"target": "Hexose transporter 1 (Plasmodium falciparum) (UniProt O97467)", "assay": "ST_JUDE_LEISH: Cytotoxicity at 2uM final concentration against transgenic Leishmania Mexicana promastigotes LmPfHT that are glucose transport deficient and complemented with the Plasmodium falciparum hexose transporter. Activity is measured by DNA content using SYBR green in vitro", "type": "functional", "values": [
      {"smiles": "CCC(C)NC(=O)CN1CN(c2ccccc2)C2(CCN(C(=O)c3ccc(C(C)(C)C)cc3)CC2)C1=O", "note": "(centres undefined)", "inhibition": "2.77%"},
      {"smiles": "O=C(CSc1nnc(-c2ccccc2Br)[nH]1)c1c[nH]c2ccccc12", "inhibition": "-0.7%"},
      {"smiles": "Cc1ccnc(Nc2nc(-c3ccccn3)cs2)c1", "inhibition": "22.4%"},
      {"smiles": "N#Cc1ccc(-c2nc(CO)c(C(=O)NCCCCN3CCC(c4ccc5c(c4OCC(N)=O)CCCC5)CC3)s2)cc1", "inhibition": "-1.06%"},
      {"smiles": "CCOC(=O)C1=C(C)NC2=C(C(=O)CC(C)(C)C2)C1c1ccc(Cl)cc1", "note": "(centres undefined)", "inhibition": "0.77%"},
      {"smiles": "CS(=O)(=O)Nc1cccc(-c2cnc3[nH]cc(-c4ccc(CCC(=O)O)cc4)c3c2)c1", "inhibition": "1.66%"},
      {"smiles": "Cc1cc(=O)c(-c2ccc(Oc3cccc(C(F)(F)F)c3)cc2)c(C)[nH]1", "inhibition": "2% and 2.11%"},
      {"smiles": "COc1cccc(-c2ccc(NC(=O)C3CCCN(Cc4cccc(OC)c4O)C3)cc2)c1", "note": "(centres undefined)", "inhibition": "2.29%"},
      {"smiles": "Cc1cccc(Cn2ccc3c4c(N)nc(N)nc4ccc32)c1", "inhibition": "81.5%"},
      {"smiles": "O=C(Nc1cccc(-c2cccc(-c3nc4cc(C(F)(F)F)ccc4[nH]3)c2)c1)c1ccncc1", "inhibition": "7.47%"},
      {"smiles": "COc1ccc(S(=O)(=O)N2CCCc3ccc(Br)cc32)cc1N1CCN(C(=O)C(Cl)(Cl)Cl)CC1", "inhibition": "2.99%"},
      {"smiles": "Cc1cc(N2CCC(NS(=O)(=O)c3ccc(F)cc3)CC2)nc(Nc2cccc(C#N)c2)n1", "inhibition": "46.5%"},
      {"smiles": "CCC(C)NC(=O)Nc1ccc(-c2cccc(-c3nc4cccc(C)c4[nH]3)c2)cc1", "note": "(centres undefined)", "inhibition": "0.26%"},
      {"smiles": "CCOC(=O)c1ccc(NC(=O)Nc2ccc(-c3cccc(-c4nc5cccc(C)c5[nH]4)c3)cc2)cc1", "inhibition": "-0.4%"},
      {"smiles": "CC(Oc1cccc(Cl)c1)C(=O)N1CCc2ccccc21", "note": "(centres undefined)", "inhibition": "-1.34%"},
      {"smiles": "COc1ccc(NC2=C(c3ccccc3)C(=O)c3ccccc32)cn1", "inhibition": "4.66%"},
      {"smiles": "CN(C)C=Nc1ccc(OCCCCCCOc2ccc(N=CN(C)C)cc2)cc1", "inhibition": "3.26%"},
      {"smiles": "COc1ccc2nccc([C@@H](O)CN3CCC(NCCOc4cccc(C(F)(F)F)c4Cl)CC3)c2c1", "inhibition": "12%"},
      {"smiles": "CC1CCCCN1Cc1cccc(-c2c[nH]c3nc(NC4CCCC4)ncc23)c1", "note": "(centres undefined)", "inhibition": "6.53%"},
      {"smiles": "CN(C)CCCNCc1cn(S(=O)(=O)c2ccccc2Cl)c2ccccc12", "inhibition": "5.25%"},
      {"smiles": "CCNc1cc(C(=O)N[C@@H](Cc2ccccc2)[C@H](O)CN[C@@H]2CCc3ccccc32)cc(N2CCCC2=O)c1", "inhibition": "2.63%"},
      {"smiles": "CCOc1cc2c(cc1S(=O)(=O)c1ccc(COc3ccc(C(F)(F)F)cc3)cc1)CCN(C)CC2", "inhibition": "3.79%"},
      {"smiles": "CCn1c(-c2nonc2N)nc2c(-c3cccc(NC(=O)Nc4cccc(C(F)(F)F)c4)c3)ncc(OCCCN)c21", "inhibition": "1.37%"},
      {"smiles": "CC(=NNC(N)=O)C1=C(O)C(c2ccccc2)N(C2CCCCC2)C1=O", "note": "(centres undefined)", "inhibition": "-0.08%"},
      {"smiles": "CC(C)(C)c1cc(C(=O)N2CCN(c3nccnc3C#N)CC2)n(Cc2ccccc2)n1", "inhibition": "1.96%"},
      {"smiles": "CN1CCN(C(C(=O)NCc2cc(Cl)cc(Cl)c2)c2ccccc2-c2ccsc2)CC1", "note": "(centres undefined)", "inhibition": "5.51%"},
      {"smiles": "COc1ccc(C)cc1NC(=O)CSc1nc2cccnc2n1C1CCCCC1", "inhibition": "4.88%"},
      {"smiles": "COc1ccc(NC(=O)NC2CCN(c3ccnc4cc(Cl)ccc34)C2)cc1", "note": "(centres undefined)", "inhibition": "2.85%"},
      {"smiles": "CC1(C)NC(N)=NC(=N)N1OCCCOc1cccc2ccccc12", "inhibition": "61.1%"},
      {"smiles": "Oc1cccc(Nc2ccnc3cc(-c4nccs4)ccc23)c1", "inhibition": "12.9%"},
      {"smiles": "Oc1ccc(CCCNc2nc(NCc3cccc4ccccc34)nc(N3CCNCC3)n2)cc1", "inhibition": "0.53%"},
      {"smiles": "COc1ccc2nc(C)cc(Nc3ccc(Cl)c(Cl)c3)c2c1", "inhibition": "14.2%"},
      {"smiles": "COc1cc2nc(N3CC(C)N(C(=O)Cc4ccc(-c5ccccc5)cc4)C(C)C3)nc(N)c2cc1OC", "note": "(centres undefined)", "inhibition": "5.22%"},
      {"smiles": "Nc1nc(Nc2cccc(Cl)c2)ncc1C(=O)NCc1ccncc1", "inhibition": "7.86%"},
      {"smiles": "COc1cc2c(cc1OC)C(c1ccc(Br)cc1)CN(C)CC2", "note": "(centres undefined)", "inhibition": "4.21%"},
      {"smiles": "CCC(CC)N1C(=O)C(c2ccccc2)(c2ccccc2)N=C1N", "inhibition": "3.51%"},
      {"smiles": "COc1ccc2[nH]c3ccccc3c(=O)c2c1", "inhibition": "0.99%"},
      {"smiles": "CCCCCCN1CCCN(Cc2ccc(C(=O)Nc3ccc(CC)cc3)cc2)CC1", "inhibition": "10.9%"},
      {"smiles": "Nc1nc2c(ncn2OC[C@H]2COP(=O)(O)CO2)c(=O)[nH]1", "inhibition": "0.55%"}
    ]}
  ]
}
